Results on 58 compounds are retold here after PubChem BioAssay AID463173 (ICCB-Longwood Screening Facility, Harvard Medical School, 2010).

Out of some 52,000 compounds screened, about 1,700 (3.3%) were called active. Cut-off read from the data, not from the text of the source: active = survival mostly below about 52% (no sharp cut-off); inactive = mostly above about 56%. For the sample, actives were picked, then their nearest neighbours and some compounds at random.

This test has as its system Wild type. In words: growth inhibition of S. aureus wild type versus tarO mutant, primary screen, teichoic acid synthesis inhibitors, RN4220, OD600 (AID 463173). Conditions: S. aureus RN4220 wild type/DeltatarO growth, OD600, 18 h, hits give low values, screened at 18.75 µg/mL (by protocol).
Turning to `Cc1ccc(CNC(=O)c2ccc3c(c2)NC(=O)C(CS(=O)(=O)Cc2cccc(F)c2)N3)cc1` (stereo not drawn), the survival is 117% (inactive).

As for `Cc1ccc(CNc2nc3ccccc3c3nc(-c4cccc(C)c4)nn23)cc1`, the survival is 26% (inactive).

Consider `CCN(CC)C(=O)c1sc2c(c1C)c(=O)n(-c1ccc(Cl)c(Cl)c1)c(=O)n2Cc1cc(=O)n2c(C)cccc2n1`, for which the survival is 0% (active).

Take `COc1ccc(-c2cc(NCc3ccc(F)cc3)n3cnnc3n2)cc1`: the survival is 72% (inactive).

For the compound `COc1ccc2c(CNCc3cccs3)c(C(=O)O)n(Cc3ccccc3)c2c1`, the survival was 84% (inactive).

With `COc1ccccc1CNC(=O)c1c[nH]c2ccc(S(=O)(=O)Nc3cc(C)cc(C)c3)cc2c1=O`, the survival was 67% (inactive).

Consider `CCc1nc2ccccc2n1CCCCOc1ccccc1C`, for which the survival was 24% (active).

Consider `O=C(NCc1ccc(F)cc1)C1CCCCN1S(=O)(=O)c1ccc(F)cc1` (stereo not drawn), for which the survival is 0% (active).

As to `COC(=O)c1ccc(NC(=O)c2cc(S(=O)(=O)N3CCOCC3)cn2C)cc1`, the survival is 84% (inactive).

With `Cc1cc(=O)[nH]c(SCC(=O)N(c2ccccc2)c2ccccc2)n1`, the survival was 103% (inactive).

With `CCCN1CCc2nc(SCC(=O)Nc3ccc(C)c(Cl)c3)[nH]c(=O)c2C1`, the survival is 99% (inactive).

With `O=S(=O)(c1ccc2nc(N3CCN(c4ccccc4)CC3)ccc2c1)N1CCCCC1`, the survival was 1% (active).

Take `CCOC(=O)c1ccc(N2CCN(c3cccc(OC)c3)CC2)c(NC(=O)Nc2ccc(OCC)cc2)c1`: the survival is -6% (active).

Consider `CCc1ccc(NC(=O)C2CCN(c3nc(-c4ccc(OC)cc4)no3)CC2)cc1`, for which the survival is 66% (inactive).

For the compound `Cc1ccc(-n2c(SCC(=O)c3ccccc3)nc3c([nH]c4ccccc43)c2=O)cc1`, the survival was -6% (active).

On to `COc1ccc(-c2nc(S(=O)(=O)c3ccc(C)cc3)c(N3CCCCC3)o2)cc1`, for which the survival is 63% (inactive).

As to `COc1nnc(-c2ccc(N3CCCCC3)c(NC(=O)c3ccc(C)cc3)c2)c2ccccc12`, the survival was 36% (inactive).

For the compound `Oc1ccc(Br)cc1C=Nc1cccc(-c2nc3ccccc3o2)c1`, the survival is 111% (inactive).

Turning to `COc1ccc(OC)c(-c2cc(C(=O)NCc3ccc(Cl)cc3)no2)c1`, the survival was 85% (inactive).

`CCOc1ccccc1N(C)C(=O)c1c2c(nc3ccccc13)C(=O)N(C1CCCCC1)C2`: the survival is 90% (inactive).

For `CCn1c(SCC(=O)Nc2ccccc2C(=O)OC)nc2ccsc2c1=O`, the survival was 83% (inactive).

`COc1cc2c(=O)c(C(=O)c3ccc(C)c(C)c3)cn(Cc3ccccc3F)c2cc1OC`: the survival was 127% (inactive).

As to `Cc1cc(C)n2c(Nc3cccc(C(F)(F)F)c3)c(-c3ccsc3)nc2n1`, the survival is 89% (inactive).

For `COc1ccc(NC(=O)c2ccco2)cc1NC(=O)C(C)Oc1ccc(Cl)cc1Cl` (stereo not drawn), the survival was 6% (active).

Regarding `Cc1ccc(CNC(=O)CSc2c(C(C)C)cnc3c2c(=O)n(C)c(=O)n3C)cc1`, the survival is 58% (inactive).

As for `Cc1nc(N2CCOCC2)c2c(C(=O)N3CCN(c4cccc(C(F)(F)F)c4)CC3)c(C)oc2n1`, the survival is 79% (inactive).

For `Cc1nc(-c2ccc(C)c(N3CCN(C(=O)Nc4ccc(Br)cc4)CC3)c2)no1`, the survival is -1% (active).

Turning to `O=C(c1ccc2c(c1)N(Cc1ccccc1F)C(=O)c1ccccc1S2=O)N1CCCCC1` (stereo not drawn), the survival was 89% (inactive).

`COc1ccccc1CNC(=O)CN1C(=O)c2cccnc2Oc2ccccc21`: the survival was 64% (inactive).

Take `CCCOc1ccc(NC(=O)CC2C(=O)N(c3ccc(F)cc3)C(=O)N2CC(C)C)cc1` (stereo not drawn): the survival is 75% (inactive).

On to `Cc1ccc(O)c(CNc2cccc3cccnc23)c1`, for which the survival is 107% (inactive).

As to `CC(C)C(=O)N1CCN(c2ccc(NC(=O)c3ccccc3)cc2)CC1`, the survival was 95% (inactive).

For `CCOc1ccc(N(CC)C(=O)CCc2nc(-c3ccccc3F)no2)cc1`, the survival is 39% (inactive).

In the case of `COC(=O)c1c(NC(=O)CCCOc2ccc(C(C)(C)C)cc2)sc2c1CCC(C)C2` (stereo not drawn), the survival is 30% (inactive).

In the case of `O=C(/C=C(/O)c1cccnc1)C(F)(F)F`, the survival was 86% (inactive).

Turning to `COc1ccc(OC)c(CNC(=O)c2c(C)oc3ncn(C)c(=O)c23)c1`, the survival was 70% (inactive).

Turning to `Cc1cccc(OC(=O)c2snnc2C)c1C`, the survival is 80% (inactive).

In the case of `O=C(CN1C(=O)S/C(=C\c2ccco2)C1=O)CN1C(=O)S/C(=C\c2ccco2)C1=O`, the survival was 113% (inactive).

With `O=S(=O)(Cc1ccccc1)N1CCC(c2nc(-c3cccs3)no2)CC1`, the survival is 110% (inactive).

As to `CCOc1ccccc1CNCCNC(=O)c1nonc1N`, the survival was 128% (inactive).

For the compound `COCCCn1c(SCc2ccccc2F)nc2c(sc3ccccc32)c1=O`, the survival is 98% (inactive).

For the compound `Cc1ccn2c(Nc3ccc4c(c3)OCCO4)c(-c3ccc(C)o3)nc2c1`, the survival is 75% (inactive).

Take `Cc1ccc(C(=O)CC2(O)C(=O)N(Cc3ccccc3F)c3ccccc32)cc1` (stereo not drawn): the survival is 71% (inactive).

As for `COc1ccc(OC)c(C2c3c(-c4ccc(Br)cc4)n[nH]c3C(=O)N2c2ccc(Cl)cc2)c1` (stereo not drawn), the survival is 77% (inactive).

Turning to `Fc1ccc(Nc2ncnc3c2nc2n3CCCC2)cc1`, the survival is 76% (inactive).

`CCOc1ccc(CCNC(=O)Cn2nc(C)c3c(C)n(-c4ccccc4)nc3c2=O)cc1OCC`: the survival was 19% (inactive).

For the compound `COc1ccc(S(=O)(=O)NCCc2cn3ccsc3n2)cc1OC`, the survival is -3% (active).

Consider `Cc1ccc(NC(=O)[C@H](Cc2ccccc2)N2Cc3ccccc3C2=O)cc1F`, for which the survival was 78% (inactive).

`CCOC(=O)N1CCN(c2ncnc3c2cnn3-c2ccccc2)CC1`: the survival is 112% (inactive).

With `CC(C)CC(=O)NCC(c1ccc2c(c1)OCO2)N1CCN(c2ccccc2)CC1` (stereo not drawn), the survival is 77% (inactive).

Turning to `COc1ccc(NC(=O)N2CCN(c3cc(-c4noc(C)n4)ccc3C)CC2)c(OC)c1`, the survival is 133% (inactive).

With `Cc1c(-c2cccc(NC(=O)Nc3ccc(Cl)cc3)c2)nc2ncccn12`, the survival was -4% (active).

Regarding `COc1ccc(CNC(=O)c2cc3sccc3n2C)cc1`, the survival is 67% (inactive).

With `O=S(=O)(c1cccc(Cl)c1)c1nnn2c1nc(NCc1ccc3c(c1)OCO3)c1sccc12`, the survival was 80% (inactive).

`Cc1ccccc1CNC(=O)C(=O)NCC(c1cccs1)S(=O)(=O)c1ccc(Cl)cc1` (stereo not drawn): the survival is 74% (inactive).

In the case of `CCN1CCN(c2ncc3c(n2)CCN(Cc2ccccc2C)C3)CC1`, the survival was -3% (active).

Turning to `CCCCOc1ccccc1Cn1c(=O)sc2ccccc21`, the survival was -4% (active).

With `CCOc1ccccc1N1CC(c2nc3ccccc3n2CCOc2ccccc2OC)CC1=O` (stereo not drawn), the survival was 107% (inactive).
